Experimental findings from PubChem BioAssay (NCATS) are described below.

Test [1] can be described thus: qHTS profiling for inhibitors of Plasmodium falciparum proliferation (AID 504749).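 As to activity, negative = inhibition: 0% = DMSO vehicle and full inhibition = artemisinin control.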 As to all read-outs here: nearly all actives have a fitted effect of over 60% in size. The note with it: P. falciparum in erythrocytes, SYBR Green DNA, 72 h; for activity, negative = inhibition: at 28.7 µM (top of the series). The procedure, abridged:
(§1)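 SYBR Green fluorescence (ex 485 nm, em 535 nm) reports parasite DNA after 72 h compound exposure of infected red cells at 0.3% parasitemia, 2.5% hematocrit; signal normalized to 0.29 uM artemisinin and vehicle wells.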
A general note: Quantitative high-throughput screening tests each substance at several concentrations.

The test system of a further test is 3D7. The test is described as above. As to conditions: P. falciparum in erythrocytes, SYBR Green DNA, 72 h; series mostly up to 28.7 µM. In short, it runs like this: as §1
A further test deals with 7G8. Described as above. The note with it: P. falciparum in erythrocytes, SYBR Green DNA, 72 h; series mostly up to 28.7 µM. The procedure, abridged:
as §1

The next test deals with AA1029. Described as above. As to conditions: P. falciparum in erythrocytes, SYBR Green DNA, 72 h; series mostly up to 28.7 µM. The procedure, abridged: as §1
A further test has as its system AS120. The test is described as above. The note with it: P. falciparum in erythrocytes, SYBR Green DNA, 72 h; series mostly up to 28.7 µM. The procedure, abridged: as §1
Another test relates to ATS95. The description is as above. As to conditions: P. falciparum in erythrocytes, SYBR Green DNA, 72 h; series mostly up to 28.7 µM. The procedure, abridged:
as §1

A further test concerns C2A. The description is as above. As to conditions: P. falciparum in erythrocytes, SYBR Green DNA, 72 h; series mostly up to 28.7 µM. The procedure, abridged:
as §1

A further test has as its system CP185. The test is described as above. The note with it: P. falciparum in erythrocytes, SYBR Green DNA, 72 h; series mostly up to 28.7 µM. In short, it runs like this: as §1
Another test deals with CP191. Described as above. As to conditions: P. falciparum in erythrocytes, SYBR Green DNA, 72 h; series mostly up to 28.7 µM. The procedure, abridged:
as §1

A further test deals with CP192. The test is described as above. As to conditions: P. falciparum in erythrocytes, SYBR Green DNA, 72 h; series mostly up to 28.7 µM. The procedure, abridged: as §1
A further test concerns CP194. The test is described as above. The note with it: P. falciparum in erythrocytes, SYBR Green DNA, 72 h; series mostly up to 28.7 µM. In short, it runs like this:
as §1

In another test the test system is CP211. Described as above. The note with it: P. falciparum in erythrocytes, SYBR Green DNA, 72 h; series mostly up to 28.7 µM. In short, it runs like this: as §1
Another test relates to ATS189. The description is as above. The note with it: P. falciparum in erythrocytes, SYBR Green DNA, 72 h; series mostly up to 28.7 µM. The procedure, abridged:
as §1

A further test has as its system CP201. The test is described as above. As to conditions: P. falciparum in erythrocytes, SYBR Green DNA, 72 h; series mostly up to 28.7 µM. In short, it runs like this:
as §1

Another test deals with CP203. Described as above. The note with it: P. falciparum in erythrocytes, SYBR Green DNA, 72 h; series mostly up to 28.7 µM. In short, it runs like this:
as §1

Records with an inconclusive call do not appear. A number with no mark means an inactive call. Active and inactive are the calls of the source. Calls follow the shape of the dose curve; as a rule, active = well fitted inhibition curve with a large enough effect; inconclusive = small, poorly fitted or top-dose-only effect; inactive = flat fitted curve, though single readings scatter.
Potency is read from the fitted curve at half-maximal effect.

As for `CCOC(=O)C1=C(C)NC(C)=C(C(=O)OCC)C1c1ccccc1C=CC(=O)OC(C)(C)C`, the Potency in [1] (parasite line A) is 11.2 µM (active); in the test with 3D7, 11.2 µM (active); in the test on 7G8 it was 7.94 µM (active); in the test with AA1029, 8.91 µM (active); in the test on AS120 it was 8.91 µM (active); with ATS95 it was 10 µM (active). In addition, the Potency in the test with CP185 was 11.2 µM (active); in the test on CP191, 8.91 µM (active); in the test with CP192, 12 µM (active); in the test with CP194 it was 15.1 µM (active); with CP211, 15.1 µM (active). The Potency result with C2A was “inactive”.

For the compound `Cc1c(C)c2c(c(C)c1O)CC[C@@](C)(CCC[C@@H](C)CCC[C@@H](C)CCCC(C)C)O2`, the activity, negative = inhibition in test [1] (parasite line B) is 18%. The Potency entry with 3D7, with 7G8, in the test on AA1029, with ATS189, in the test on ATS95 and with C2A was “inactive” throughout. The Potency result with CP185, in the test on CP191, with CP192, in the test with CP194, with CP201 and in the test on CP203 was “inactive” in each case. Moreover, the Potency result with CP211 is “inactive”.

As to `O=C(Nc1ccc(Br)cc1)c1cc(Br)c(Br)s1`, the Potency in [1] (parasite line A) was 10 µM (active); in the test on 7G8, 10 µM (active); in the test with CP203, 16.9 µM (active).

Consider `CCCCCCCC/C=C\CCCCCCCC(=O)O`, for which, in test [1] (parasite line A), the activity, negative = inhibition is 12.9%. The Potency result in the test with 3D7, with 7G8, with AA1029, in the test on AS120, with ATS189 and in the test on ATS95 was “inactive” throughout. Further, the Potency result in the test with C2A, in the test with CP185, with CP191, in the test with CP192, with CP194 and in the test with CP201 was “inactive” throughout. For the same compound, the Potency result in the test with CP203 and with CP211 was “inactive” each time.

In the case of `COc1cc(-c2ccc(-[n+]3nc(-c4ccccc4)nn3-c3ccc([N+](=O)[O-])cc3)c(OC)c2)ccc1-[n+]1nc(-c2ccccc2)nn1-c1ccc([N+](=O)[O-])cc1`, the Potency in test [1] (parasite line A) was 10 µM (active); in [1] (parasite line B), 11.2 µM (active); with 3D7, 11.2 µM (active); in the test with 7G8, 11.2 µM (active); with AA1029 it was 11.2 µM (active); in the test on C2A, 11.2 µM (active). Moreover, the Potency with CP185 is 10 µM (active); in the test with CP191, 11.2 µM (active); with CP192, 19 µM (active); in the test with CP201, 16.9 µM (active); with CP211, 13.5 µM (active).

As for `COC(=O)CCC(=O)CN`, the activity, negative = inhibition in [1] (parasite line A) was 6.69%; in test [1] (parasite line B), 8.06%. The Potency entry in the test with 3D7, in the test with AA1029, with AS120, in the test on ATS189, in the test with ATS95 and in the test with C2A was “inactive” in each case. Besides, the Potency result with CP185, in the test on CP191, with CP192, in the test on CP201, in the test on CP203 and in the test with CP211 was “inactive” throughout.

Consider `CCCCC(CC)COC(=O)CC(C(=O)OCC(CC)CCCC)S(=O)(=O)O` (stereo not drawn), for which the Potency entry in the test with CP192, in the test with CP194, with CP201 and in the test on CP211 was “inactive” each time.

As to `CC(=O)Oc1c(C)cc(OCC(O)CNC(C)C)c(C)c1C` (stereo not drawn), the Potency entry in the test on 3D7, in the test with 7G8, in the test with AA1029, in the test with AS120, with ATS189 and with ATS95 was “inactive” in each case. Further, the Potency result with C2A, with CP185, in the test with CP191, in the test on CP192, with CP194 and in the test with CP201 was “inactive” each time. The Potency result in the test with CP203 and in the test on CP211 was “inactive” in each case.

Consider `O=C1CSC2(CCN(CCCN3c4ccccc4Sc4ccc(Cl)cc43)CC2)N1`, for which the activity, negative = inhibition in test [1] (parasite line A) was -17.8%; in test [1] (parasite line B) it was -28.1%. For the same compound, in the test on 7G8, the Potency was 11.2 µM (active). Besides, the Potency entry in the test with C2A and in the test on CP185 was “inactive” each time.

`O=S(=O)(O)c1ccc2c(N=Nc3ccc(S(=O)(=O)O)c4ccccc34)c(O)c(S(=O)(=O)O)cc2c1`: the activity, negative = inhibition was -19.8% in test [1] (parasite line A) and -30% in [1] (parasite line B). Moreover, the Potency entry in the test on 3D7, in the test with 7G8, with AA1029, with AS120, in the test with ATS189 and with C2A was “inactive” in each case. Moreover, the Potency entry with CP185, in the test on CP191, in the test on CP192, in the test with CP194, in the test on CP201 and with CP203 was “inactive” each time. Also, the Potency result with CP211 was “inactive”.

As for `CN(C)CCCN1c2ccccc2C(C)(C)c2ccccc21`, the activity, negative = inhibition is -5.82% in test [1] (parasite line A) and -11.4% in [1] (parasite line B). Further, the Potency result with 3D7, with C2A, in the test on CP185, with CP192, in the test with CP201 and in the test with CP211 was “inactive” in each case. Further, the Potency with ATS95 was 8.91 µM (active).

`CN1C(=O)CN2CCc3ccccc3C2c2cc(Cl)ccc21` (stereo not drawn): the activity, negative = inhibition in [1] (parasite line A) is -10.8%; in test [1] (parasite line B), -17.4%. In addition, the Potency entry in the test on 3D7, in the test with AA1029, in the test with ATS189, in the test on ATS95, in the test with C2A and with CP185 was “inactive” each time. In addition, the Potency entry with CP191, with CP192, with CP194, in the test on CP201, with CP203 and with CP211 was “inactive” throughout. Besides, in the test with 7G8, the Potency is 12.6 µM (active).

For the compound `Clc1cc(Cl)c(OCC#CI)cc1Cl`, the Potency is 11.2 µM (active) in test [1] (parasite line A); 11.2 µM (active) in test [1] (parasite line B); 11.2 µM (active) with 3D7; 11.2 µM (active) with 7G8; 12.6 µM (active) in the test with AA1029; 8.91 µM (active) with C2A. Moreover, the Potency result in the test with CP192 was “inactive”.
